Results filed as inconclusive are left out. A number with no mark means an inactive call. The call rests on the fitted dose curve; in most records, active means well fitted inhibition curve with a large enough effect; inconclusive means small, poorly fitted or top-dose-only effect, or effect the other way; inactive means flat fitted curve, though single readings scatter.
molecular target: ATP-dependent 6-phosphofructokinase (Trypanosoma brucei brucei) (UniProt O15648); experiment: qHTS Assay to Find Inhibitors of T. brucei phosphofructokinase: hit validation (AID 492961);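 further: luminescence reports ADP formed as PFK phosphorylates fructose-6-phosphate with ATP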; details: T. brucei PFK, ADP-Glo luminescence; series mostly up to 51.4 µM; activity change, negative = inhibition: at the top concentration
Sequence (O15648 whole entry, looked up): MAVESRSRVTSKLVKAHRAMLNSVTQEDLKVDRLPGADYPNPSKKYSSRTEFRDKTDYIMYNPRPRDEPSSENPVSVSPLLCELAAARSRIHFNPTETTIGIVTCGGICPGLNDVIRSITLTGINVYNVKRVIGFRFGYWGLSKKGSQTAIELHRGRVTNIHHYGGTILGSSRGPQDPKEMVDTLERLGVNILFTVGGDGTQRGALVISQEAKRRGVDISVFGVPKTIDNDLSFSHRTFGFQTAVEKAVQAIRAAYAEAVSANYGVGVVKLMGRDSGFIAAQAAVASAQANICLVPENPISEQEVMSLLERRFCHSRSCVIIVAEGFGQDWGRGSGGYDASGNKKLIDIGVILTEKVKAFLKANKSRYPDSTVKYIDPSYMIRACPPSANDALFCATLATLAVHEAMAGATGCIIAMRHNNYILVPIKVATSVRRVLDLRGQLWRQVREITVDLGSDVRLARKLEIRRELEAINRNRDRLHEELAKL
Summary of the method: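 Compounds titrated; %activity normalized to 0x and 1x enzyme controls, curve-fitted. Readout: ADP-Glo luminescence after 45 min room-temperature reaction of 1.25 nM PFK, 0.1 mM ATP, 0.5 mM F6P, pH 8.0.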
On the % scale 0 is the no-effect control and ±100 the full control effect.

**Q.** How did the “activity change, negative = inhibition” value turn out when `C=CC(C)(O)CC/C=C(\C)CCC=C(C)C` (stereo unspecified) was run?
**A.** Its value is 3.09%.

**Q.** For `CCCCC(CC)COS(=O)(=O)O` (stereo unspecified), which “activity change, negative = inhibition” value is on record?
**A.** The value was 2.44%.

**Q.** Which “activity change, negative = inhibition” value does the source give for `CC1=CC(=C(c2ccc(N)cc2)c2ccc(N)cc2)C=CC1=N` here?
**A.** Its value is -3.57%.

**Q.** For `CNC(=O)c1c(I)c(C(=O)NCC(=O)Nc2c(I)c(C(=O)O)c(I)c(C(=O)NCCO)c2I)c(I)c(N(C)C(C)=O)c1I`, which “activity change, negative = inhibition” value is on record?
**A.** Its value is 4.1%.

**Q.** How did the “activity change, negative = inhibition” value turn out when `CCCOc1cc(N)ccc1C(=O)OCCN(CC)CC` was run?
**A.** Its value is 2.39% [at 24.3 µM].

**Q.** For `CCCCC/C=C\C/C=C\C/C=C\CCCCC(=O)O`, which “activity change, negative = inhibition” value is on record?
**A.** The value was -10.4%.

**Q.** Which “activity change, negative = inhibition” value does the source give for `CCN(CC)CCOC(=O)c1cccnc1` here?
**A.** The value was -7.77%.

**Q.** How did the “activity change, negative = inhibition” value turn out when `O=C1c2ccccc2CN2C(=O)c3ccccc3CN12` was run?
**A.** The value was -4.8%.

**Q.** How did the “activity change, negative = inhibition” value turn out when `NC(N)=O` was run?
**A.** Its value is 0.386%.

**Q.** `CC(C)c1nc(N(C)S(C)(=O)=O)nc(-c2ccc(F)cc2)c1/C=C/C(O)CC(O)CC(=O)O` (stereo unspecified) was tested. Which “activity change, negative = inhibition” value did it give?
**A.** Its value is 0.0884%.

**Q.** For `CCOC(=O)[C@@H](N)CS`, which “activity change, negative = inhibition” value is on record?
**A.** Its value is 15.1%.

**Q.** With `O=C(O)/C=C/c1ccccc1` as the compound, how does the “activity change, negative = inhibition” value read?
**A.** The value was -3.79%.

**Q.** How did the “activity change, negative = inhibition” value turn out when `O=C(O)COc1ccc(CCNS(=O)(=O)c2ccccc2)s1` was run?
**A.** Its value is -11.1%.

**Q.** How did the “activity change, negative = inhibition” value turn out when `CN1C(=O)OC(C)(C)C1=O` was run?
**A.** Its value is 4.53% [at 24.3 µM].

**Q.** For `C[Si](C)(C)O[Si](C)(C)C`, which “activity change, negative = inhibition” value is on record?
**A.** Its value is 0.801%.

**Q.** Which “activity change, negative = inhibition” value does the source give for `CCN(CC)CCC(=O)N1c2ccccc2Sc2ccc(Cl)cc21` here?
**A.** Its value is 6.85%.

**Q.** With `COc1ccc2nc(NC(=O)Nc3ccccc3)sc2c1` as the compound, how does the “activity change, negative = inhibition” value read?
**A.** Its value is -7.32%.

**Q.** For `Cc1c(Cl)cccc1Nc1ncccc1C(=O)O`, which “activity change, negative = inhibition” value is on record?
**A.** The value was -11.8%.

**Q.** Which “activity change, negative = inhibition” value does the source give for `NC(=O)C1c2ccccc2CCc2ccccc21` here?
**A.** The value was 6.08%.

**Q.** Which “activity change, negative = inhibition” value does the source give for `O=C(CCCN1CCN2CCCC2C1)c1ccc(F)cc1` (stereo unspecified) here?
**A.** Its value is -9.22%.

**Q.** `C#C[C@]1(O)CC[C@@H]2[C@H]3CCC4=CC(=O)CC[C@H]4[C@H]3C(=C)C[C@@]21CC` was tested. Which “activity change, negative = inhibition” value did it give?
**A.** The value was 11.4%.

**Q.** Which “activity change, negative = inhibition” value does the source give for `CCc1ccc(S(=O)(=O)O)cc1` here?
**A.** The value was 0.799%.

**Q.** With `CC(C)(C)CC(C)(C)c1cc(Cc2cc(C(C)(C)CC(C)(C)C)cc(-n3nc4ccccc4n3)c2O)c(O)c(-n2nc3ccccc3n2)c1` as the compound, how does the “activity change, negative = inhibition” value read?
**A.** Its value is -4.25%.

**Q.** Which “activity change, negative = inhibition” value does the source give for `CN1CCC(OC(=O)C(Oc2ccc(Cl)cc2)Oc2ccc(Cl)cc2)CC1` here?
**A.** Its value is 6.05%.

**Q.** How did the “activity change, negative = inhibition” value turn out when `CC(C)Cc1ccc([C@@H](C)C(=O)NS(C)(=O)=O)cc1` was run?
**A.** The value was -1.81%.

**Q.** Which “activity change, negative = inhibition” value does the source give for `CC(C)[C@H](N)C(=O)OCC(CO)OCn1cnc2c(=O)[nH]c(N)nc21` (stereo partly specified) here?
**A.** Its value is -1.92%.

**Q.** Which “activity change, negative = inhibition” value does the source give for `CC(C)=CCC/C(C)=C/C=C/C(C)=C/C=C/C(C)=C/C=C/C=C(C)/C=C/C=C(C)/C=C/C=C(\C)CCC=C(C)C` here?
**A.** The value was -1.38%.

**Q.** `CN=C1C=CC(=C(c2ccc(N(C)C)cc2)c2ccc(N(C)C)cc2)C=C1` was tested. Which “activity change, negative = inhibition” value did it give?
**A.** Its value is -15.3%.

**Q.** With `CS(=O)(=O)OCC(O)C(O)COS(C)(=O)=O` (stereo unspecified) as the compound, how does the “activity change, negative = inhibition” value read?
**A.** Its value is 8.1%.

**Q.** How did the “activity change, negative = inhibition” value turn out when `O=C(O)[C@H]1C(=CCO)O[C@H]2CC(=O)N12` was run?
**A.** Its value is -8.74%.

**Q.** For `COC(=O)[C@@H](N)CS`, which “activity change, negative = inhibition” value is on record?
**A.** Its value is 2.57%.

**Q.** With `CC1C(=O)CC2C3(C)CCC2(C(C)C(=O)O)C(=O)C13` (stereo unspecified) as the compound, how does the “activity change, negative = inhibition” value read?
**A.** Its value is 0%.

**Q.** How did the “activity change, negative = inhibition” value turn out when `CC1(C)S[C@@H]2[C@H](NC(=O)C3(N)CCCCC3)C(=O)N2[C@H]1C(=O)O` was run?
**A.** Its value is -1.86%.

**Q.** With `c1ccc2c(c1)Sc1ccccc1N2CCN1CCCC1` as the compound, how does the “activity change, negative = inhibition” value read?
**A.** The value was 0%.

**Q.** How did the “activity change, negative = inhibition” value turn out when `Cc1ccc(C(C)(C)c2ccc(C)cc2)cc1` was run?
**A.** The value was 1.04%.

**Q.** Which “activity change, negative = inhibition” value does the source give for `CN1C(=O)C[C@@H](C(=O)N[C@@H](Cc2cnc[nH]2)C(=O)N2CCC[C@H]2C(N)=O)NC1=O` here?
**A.** The value was -6.42%.
